Some test systems named below: DU-145 prostate; K-562 leukemia; MALME-3M melanoma; MDA-MB-231 breast; RXF 393 renal; SF-268 CNS; SF-295 CNS; SF-539 CNS; UACC-257 melanoma; M14 melanoma.
Assay in all cases: NCI-60 one-dose screen, 48 h (100 = growth as untreated, 0 = no growth, -100 = all killed)
Common to all, as to settings: 10 µM unless noted

Compounds without any hit were thinned out: in the full panel of roughly 83,000, 20% have a hit.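 Testing used 96-well plates and a 48-hour single-concentration exposure. Example: -40 means 40% of the starting cells died.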 Unmarked numbers belong to inactive results. Active and inactive are the calls of the source. The calls were made as follows: active = growth percent below 10; inactive = the rest.

Consider `CC12CCCC(CC(=O)c3[nH]c4ccccc4c31)C2` (stereo not given), for which the growth in the assay on DU-145 prostate is -15.6% (active); in the assay with K-562 leukemia it was 11.2%; in the assay on MALME-3M melanoma it was 36.4%; in the assay with MDA-MB-231 breast it was 37.9%; in the assay on RXF 393 renal, -21.7% (active); with SF-268 CNS it was 63.7%. The growth in the assay with SF-295 CNS is 15.1%; in the assay on SF-539 CNS it was -19.1% (active); in the assay on UACC-257 melanoma it was 66.1%; in the assay on M14 melanoma it was 3.66% (active).
`O=C1Nc2ccc3c(c2/C1=C\c1cc2c(cc1Br)OCO2)OCO3`: the growth in the assay with DU-145 prostate is -12.6% (active); in the assay with K-562 leukemia, 14.9%; in the assay with MALME-3M melanoma, -5.38% (active); with MDA-MB-231 breast, 24.5%; with RXF 393 renal, -16.3% (active); in the assay with SF-268 CNS, 33.8%. Also, the growth with SF-295 CNS was 11.2%; in the assay with SF-539 CNS it was -36% (active); in the assay on UACC-257 melanoma it was 58.3%; in the assay with M14 melanoma, -6.52% (active).
As to `Cn1cc(-c2cnc3ccc(NC(=O)Nc4ccc(F)c(Br)c4)cc3n2)cn1`, the growth is 39.4% with DU-145 prostate; 11.2% in the assay with K-562 leukemia; 35.9% with MALME-3M melanoma; 23.4% in the assay on MDA-MB-231 breast; -22.3% (active) in the assay with RXF 393 renal; 49.6% with SF-268 CNS. Also, the growth in the assay with SF-295 CNS is -3.9% (active); in the assay on SF-539 CNS it was 52.9%; in the assay with UACC-257 melanoma, 47.6%; in the assay with M14 melanoma it was 4.13% (active).
In the case of `Cc1ccc(S(=O)(=O)n2cc(C(=O)C(=O)N3CCOCC3)c3ccccc32)cc1`, the growth was 109% in the assay on DU-145 prostate; 86.9% in the assay with K-562 leukemia; 91% in the assay on MALME-3M melanoma; 80.2% in the assay with MDA-MB-231 breast; 110% in the assay with RXF 393 renal; 97% in the assay on SF-268 CNS. In addition, the growth in the assay on SF-295 CNS was 94.1%; in the assay on SF-539 CNS, 91.2%; in the assay with UACC-257 melanoma, 98.4%; with M14 melanoma, 91.4%.
Consider `COC(=O)c1nc(-c2ccccc2)oc1S(=O)(=O)N1CCN(c2cccc(Cl)c2)CC1`, for which the growth in the assay with DU-145 prostate was 92.7%; with K-562 leukemia, 38.8%; with MALME-3M melanoma, 100%; in the assay with MDA-MB-231 breast, 73.5%; with RXF 393 renal it was 84%; in the assay with SF-268 CNS it was 80.7%. In addition, the growth in the assay with SF-295 CNS was 90.8%; in the assay with SF-539 CNS it was 105%; in the assay on UACC-257 melanoma it was 80.2%; in the assay on M14 melanoma it was 86.9%.
In the case of `CC(=O)Oc1csc(N(C(C)=O)c2cc(C(=O)O)cc(C(=O)O)c2)n1`, the growth with DU-145 prostate is 97.4%; in the assay on K-562 leukemia, 102%; in the assay with MALME-3M melanoma, 87.9%; in the assay on MDA-MB-231 breast, 89.2%; in the assay with RXF 393 renal it was 95.8%; in the assay with SF-268 CNS it was 92.9%. Further, the growth with SF-295 CNS is 96.4%; in the assay with SF-539 CNS it was 89.6%; with UACC-257 melanoma, 92.8%; in the assay with M14 melanoma, 84.5%.
`COc1ccc(C(=O)NC(=O)Nc2cc3c(cc2F)/C(=C/c2[nH]c(C)c(CCC(=O)O)c2C)C(=O)N3)c(F)c1`: the growth was 45.9% in the assay with DU-145 prostate; 45.8% in the assay with K-562 leukemia; 49.9% with MALME-3M melanoma; 61.5% with MDA-MB-231 breast; 33.5% in the assay with RXF 393 renal; 32.3% in the assay with SF-268 CNS. Also, the growth with SF-295 CNS was 21.3%; in the assay on SF-539 CNS, 15.4%; in the assay with UACC-257 melanoma it was 20.1%; in the assay with M14 melanoma, 44.2%.
Turning to `C=C[C@@H]1C[C@@H]2Cc3cc(F)ccc3N1O2`, the growth in the assay on DU-145 prostate was 112%; with K-562 leukemia it was 95.7%; with MALME-3M melanoma, 170%; in the assay on MDA-MB-231 breast it was 112%; in the assay with RXF 393 renal, 115%; in the assay on SF-268 CNS it was 106%. Also, the growth is 112% in the assay with SF-295 CNS, 107% in the assay on SF-539 CNS, 93.8% with UACC-257 melanoma and 120% in the assay with M14 melanoma.
Take `COc1ccc(-c2c(N)n[nH]c2-c2cc3c(c(OC)c2OC)OCO3)cc1`: the growth was 108% with DU-145 prostate; 98.4% in the assay on K-562 leukemia; 97.8% in the assay with MALME-3M melanoma; 83.7% with MDA-MB-231 breast; 108% in the assay with RXF 393 renal; 99.1% with SF-268 CNS. For the same compound, the growth with SF-295 CNS was 102%; with SF-539 CNS, 93.1%; in the assay with UACC-257 melanoma, 98.7%; in the assay on M14 melanoma, 101%.
As for `Cn1c(=O)cc(NC(=O)CN2CCN(c3cc4c(cc3F)c(=O)c(C(=O)O)cn4C3CC3)CC2)[nH]c1=O`, the growth in the assay on DU-145 prostate is 103%; with K-562 leukemia, 100%; in the assay with MALME-3M melanoma, 104%; with MDA-MB-231 breast, 98.5%; with RXF 393 renal, 102%; in the assay on SF-268 CNS, 92.7%. The growth in the assay with SF-295 CNS is 101%; in the assay with SF-539 CNS it was 102%; in the assay on UACC-257 melanoma it was 100%; in the assay on M14 melanoma, 96.5%.
Regarding `COc1cc(-c2nn(C(=O)NS(=O)(=O)c3ccccc3)cc2-c2ccncc2)ccc1Cl`, the growth was 91.8% in the assay on DU-145 prostate; 101% in the assay on K-562 leukemia; 87.3% with MALME-3M melanoma; 70.5% in the assay on MDA-MB-231 breast; 63% in the assay on RXF 393 renal; 58.6% with SF-268 CNS. Also, the growth with SF-295 CNS was 85.1%; in the assay with SF-539 CNS, 74.8%; in the assay with UACC-257 melanoma it was 89.1%; with M14 melanoma it was 78.4%.
Consider `CN(CCCCN(C[C@H]1Cc2ncccc2CN1)[C@H]1CCCc2cccnc21)C1CCC(F)(F)CC1`, for which the growth was 97.9% with DU-145 prostate; 72.3% with K-562 leukemia; 153% in the assay with MALME-3M melanoma; 65.7% in the assay on MDA-MB-231 breast; 89.9% in the assay on RXF 393 renal; 87.8% in the assay with SF-268 CNS. For the same compound, the growth with SF-295 CNS is 96.5%; in the assay on SF-539 CNS it was 99.2%; with UACC-257 melanoma it was 89.2%; with M14 melanoma it was 101%.
For `C=C[C@@H]1C[C@@H]2Cc3cc(Cl)ccc3N1O2`, the growth is 111% in the assay on DU-145 prostate; 95.4% in the assay with K-562 leukemia; 88% with MALME-3M melanoma; 99.3% with MDA-MB-231 breast; 104% in the assay on RXF 393 renal; 106% with SF-268 CNS. The growth was 100% in the assay on SF-295 CNS, 105% in the assay with SF-539 CNS, 99.2% with UACC-257 melanoma and 97.9% with M14 melanoma.
Regarding `COc1ccc(-n2c(=O)sc3c(Cl)nc(C)nc32)c(OC)c1`, the growth is 84.3% with DU-145 prostate; 24.9% in the assay with K-562 leukemia; 101% in the assay on MALME-3M melanoma; 80.4% with MDA-MB-231 breast; 93.5% in the assay on RXF 393 renal; 63.3% with SF-268 CNS. For the same compound, the growth was 104% in the assay on SF-295 CNS, 105% in the assay with SF-539 CNS, 85.1% in the assay with UACC-257 melanoma and 75.7% in the assay on M14 melanoma.

These data come from PubChem BioAssay (NCI).
